Source: PubChem (National Center for Advancing Translational Sciences (NCATS))
Most compounds without a hit are left out; they make up all but 1.7% or so of the library.
KCNH2 WT inh – KCNH2 (human, wildtype) channel inhibition; Q12809; U2OS, BacMam KCNH2, thallium flux FluxOr; hits give low values; activity change, % at 1.84 µM; 340,000 tested, 0.37% active; AID 720551;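 active means maximum activity change below -70%; inconclusive means maximum activity change between -70% and -50%; inactive means maximum activity change above -50%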
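U2OS cells were transduced with wild-type KCNH2 virus (2.03 x 10^8 / mL) for 4 h at room temperature, then cultured overnight at 37 C. Thallium flux was read with FluxOr dye. Rate constants were normalized to DMSO controls.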
Giardia kill – kills Giardia lamblia | activity change, % at 7.66 µM, hits read low | Giardia lamblia trophozoite viability | AID 540267 | 340,000 tested, 0.15% active; in the data active means activity change below about -80%; inconclusive means between about -30% and that limit;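 further: parasites exposed to compound for two days anaerobically before the ATP read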
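ATP-content bioluminescence gauges trophozoite survival. Cells (100/well) receive compound and incubate anaerobically for 48 hrs at 37 deg C; detection reagent follows for 15-30 min at room temperature.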
FBPA coupling cs – counter-screen for Giardia aldolase inhibitors: coupling enzyme system; AID 2472; 290,000 tested, 0.67% active; activity change, negative = inhibition, % at 58.2 µM, hits read low; coupling enzyme system counterscreen, AmpLite Red fluorescence; in the data active means activity change below about -30%
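Counterscreen of the coupled detection system alone, without aldolase: glyceraldehyde-3-phosphate coupling enzymes plus AmpLite Red readout. Compounds at 57.5 uM final, 10 min RT preincubation, 20 min RT reaction, fluorescence 525/598 nm.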
KCNH2 3.1 block – blocks the human KCNH2 3.1 channel isoform | U2OS KCNH2 3.1, thallium flux FluxOr; hits give low values | activity change, % (tested at about 1.8 µM) | 340,000 tested, 0.95% active;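 active means maximum activity change below -70%; inconclusive means maximum activity change from -70% to -50%; inactive means maximum activity change above -50%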;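 further: thallium influx rate constant from kinetic fluorescence after stimulation buffer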
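Steps: virus added to U2OS suspension (4 h, RT, dark); medium with 10% FBS added, cells plated, 37 C overnight; FluxOr/Red40 loading buffer 45 min RT; stimulation buffer, 2 min kinetic read; rate constant normalized.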
USP1 inh – blocks the human USP1/UAF1 deubiquitinase complex; O94782; recombinant USP1/UAF1, Ub-Rhodamine cleavage fluorescence; Potency, µM (series often up to 57.1 µM), without a hit: at the top dose activity change, negative = inhibition, actives largely listed as inhibitors; 390,000 tested, 0.23% active; AID 743255; active means well fitted inhibition curve with a large enough effect; inconclusive means small, poorly fitted or top-dose-only effect; inactive means no such curve, though single readings can be large or run the other way; further: potency means the concentration at half of the fitted maximal effect; nearly all actives have a fitted effect of over 60% in size
Target sequence (O94782 whole entry, looked up): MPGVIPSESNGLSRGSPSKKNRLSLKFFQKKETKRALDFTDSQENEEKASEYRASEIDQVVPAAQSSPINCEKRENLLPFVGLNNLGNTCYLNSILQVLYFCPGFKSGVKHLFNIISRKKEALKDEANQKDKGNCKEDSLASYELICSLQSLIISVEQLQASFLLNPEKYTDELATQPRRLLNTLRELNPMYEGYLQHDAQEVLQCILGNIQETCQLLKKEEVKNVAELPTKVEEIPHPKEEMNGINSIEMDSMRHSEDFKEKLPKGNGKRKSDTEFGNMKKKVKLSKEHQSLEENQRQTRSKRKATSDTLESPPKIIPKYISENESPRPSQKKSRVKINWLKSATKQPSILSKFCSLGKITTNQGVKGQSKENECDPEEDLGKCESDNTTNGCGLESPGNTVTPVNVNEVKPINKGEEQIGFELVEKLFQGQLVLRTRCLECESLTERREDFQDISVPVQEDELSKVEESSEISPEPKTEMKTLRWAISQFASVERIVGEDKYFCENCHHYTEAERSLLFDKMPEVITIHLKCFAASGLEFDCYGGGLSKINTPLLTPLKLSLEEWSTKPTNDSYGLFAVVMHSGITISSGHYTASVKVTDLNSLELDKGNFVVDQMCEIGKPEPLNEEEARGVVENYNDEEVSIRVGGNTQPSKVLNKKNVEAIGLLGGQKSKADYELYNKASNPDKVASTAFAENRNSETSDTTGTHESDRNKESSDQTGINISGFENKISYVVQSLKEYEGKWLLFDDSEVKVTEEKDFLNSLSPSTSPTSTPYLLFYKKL
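In this screen, compounds sit with the deubiquitinase complex (1nM) for 15 min at room temperature before Ub-Rho is added at 150nM final. Fluorescence rise is then followed for 6 reads every 60 seconds.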
* = called active by the depositor; ? = inconclusive; nt = no result given. On the % scale 0 is the no-effect control and ±100 the full control effect.

SMILES | KCNH2 WT inh | Giardia kill | FBPA coupling cs | KCNH2 3.1 block | USP1 inh
CC1(C)N([O-])c2cc([N+](=O)[O-])ccc2[N+]1=O | 19.4 | 5.9 | -63.1* | -7.4 | 25.1µM*
CCOC(=O)c1ccc(NC(=S)N(CCCN2CCCC(C)C2)Cc2cccs2)cc1 (configuration not stated) | -89.2* | 4.5 | 2.0 | -80.5* | -11.7%
Cc1cc(NC(=O)CN2CCN(C/C=C/c3ccccc3)CC2)c([N+](=O)[O-])cc1C | -16.8 | 12.0 | 2.5 | -92.4* | -22.4%
O=C(CSc1nc(=O)n(CCN2CCOCC2)c2c1CCC2)Nc1ccccc1 | nt | nt | nt | nt | -22.6%
Cc1onc(-c2ccccc2)c1C(=O)N1CCN(c2ccc([N+](=O)[O-])cc2)CC1 | -7.8 | 8.0 | nt | -23.8 | -4.5%
O=S(=O)(Nc1ccc2cn[nH]c2c1)c1ccc(Cl)cc1 | -2.2 | 15.6 | -1.6 | -21.3 | -9.9%
NCCNCCNCCN | 0.6 | -13.1 | 8.9 | 5.8 | 5.8%
O=C(c1ccccc1)c1c[nH]cc1-c1ccccc1 | 16.6 | 11.8 | 1.8 | -0.6 | 0.3%
OCCC1CN(Cc2cccn2-c2nccs2)CCN1Cc1ccc(F)c(F)c1 (configuration not stated) | -46.6 | -25.4 | 0.4 | -84.6* | -2.8%
COc1ccc(Nc2c(-c3ccc(C)cc3)nc3cnccn23)cc1 | -10.0 | ? | -0.9 | -85.9* | -20.6%
COc1ccc(-c2n[nH]c3c2cnc2cc(OC)c(OC)cc23)cc1 | nt | nt | nt | nt | -31.0%
O=C(/C=C1\NC2(CCCC2)Cc2ccccc21)C(=O)N/N=C/c1ccccc1O | -22.1 | 16.0 | -6.4 | -85.4* | -22.9%
CCCCCn1c(=O)[nH]c2cc(C(=O)N3CCN(c4ccc(OC)cc4)CC3)ccc2c1=O | nt | nt | nt | nt | -2.4%
CC(=O)OCC(NC(=O)C1CCCN1C(=O)OC(C)(C)C)C1OC(n2ccc(=O)[nH]c2=O)C(OC(C)=O)C1OC(C)=O (configuration not stated) | nt | 16.4 | 3.6 | nt | nt
O=C1/C(=N\S(=O)(=O)c2cccs2)C([n+]2ccccc2)=C([O-])c2ccccc21 | -3.4 | -7.1 | -51.4* | 1.1 | ?
CCn1cc(C(=O)OCC(=O)Nc2cc(Cl)ccc2C)c(=O)c2ccc(C)nc21 | nt | nt | nt | nt | -25.8%
CC(C)(C)C(=O)Nc1ccc(-c2cn3ccsc3n2)cc1 | -0.4 | -96.7* | 2.8 | 9.0 | -3.0%
COc1ccc(N/C=C\C(=O)c2ccc(C)cc2)cc1OC | -22.0 | -15.8 | 2.0 | -140.9* | -25.3%
Cc1ccccc1NC(=O)c1c(C)nc(SCC(=O)OCc2ccccc2)c(C#N)c1-c1ccc(F)cc1 | 1.0 | -20.9 | 1.3 | -113.8* | -2.8%
Cc1cccn2c(CNC3CCCc4ccccc43)c(C(=O)N3CCCCC3)nc12 (configuration not stated) | -3.0 | -7.9 | -0.2 | -181.7* | -14.4%
COc1ccc(C)c(-n2c(N)cc(=O)n(Cc3ccccc3)c2=O)c1 | -10.3 | 4.8 | 0.5 | -81.6* | -3.4%
COCc1ccc(C(=O)N(C)CC2CCCN(CCc3ccc(Cl)cc3)C2)o1 (configuration not stated) | -1.6 | 2.6 | nt | -73.7* | -16.5%
CC(=O)c1cccc(-c2ccc3c(=O)[nH]c(Nc4ccccc4)cc3c2)c1 | 10.1 | 34.6 | nt | 11.9 | 3.16µM*
O=C(O)c1ccccc1C(=O)c1ccc2c(c1)N(Cc1cccc(F)c1)C(=O)CO2 | 6.5 | -27.2 | -41.7* | -8.1 | -25.6%
C=C(C)C(O)/C=C/c1ccc(OC)cc1 (configuration not stated) | nt | nt | 0.6 | nt | nt
SMILES | KCNH2 WT inh | Giardia kill | FBPA coupling cs | KCNH2 3.1 block | USP1 inh
O=C(NCCCn1ccnc1)/C(=C\c1cccnc1)NC(=O)c1ccccc1F | -2.6 | 7.4 | 1.4 | -5.5 | -7.0%
O=C(CN1CCN(c2ccc(F)cc2)CC1)NCc1ccc(Cl)cc1 | 25.8 | -21.0 | 0.0 | -77.0* | -19.8%
CCCS(=O)(=O)NCCc1sc2nc(-c3ccc(F)cc3)nn2c1C | nt | nt | nt | nt | -15.9%
CCn1c(SCC(=O)Nc2ccccc2F)nnc1-c1ccoc1C | -0.4 | -4.6 | 3.8 | -118.2* | -21.2%
CCOc1ccc(-n2c(SCC(=O)N3CCCCC3)nc3c([nH]c4ccccc43)c2=O)cc1 | nt | nt | nt | nt | -26.3%
COc1cccc(CN2CCN(C(=S)NCc3ccc(Cl)cc3)CC2)c1 | 15.4 | -3.7 | -2.2 | -74.5* | -5.7%
CCN1C[C@@H]2[C@@H]3C(=O)N(Cc4ccccc4)C(=O)[C@@H]3[C@](CC)(C(=O)OC)N2C1=NCc1ccccc1 | 4.3 | 8.6 | nt | 1.5 | -27.5%
CC(=O)Nc1ccc(S(=O)(=O)N2CCN(c3cc(C)nc4ccccc34)CC2)cc1 | 0.5 | 21.1 | 2.7 | -33.6 | -4.3%
COC(=O)c1ccc(C2C=C(c3ccc(Cl)cc3)Nc3nc4ccccc4n32)cc1 (configuration not stated) | nt | nt | nt | nt | -24.2%
CCOc1ccccc1-c1nc(C(N)=O)c2[nH]c(=O)n(-c3ccc(F)cc3)c2n1 | -11.8 | -11.3 | 3.2 | -84.0* | 0.6%
C=CCOC(=O)C(C#N)c1nc2ccccc2nc1N1CCN(Cc2ccc3c(c2)OCO3)CC1 (configuration not stated) | -110.9* | -1.7 | -6.4 | -103.3* | -9.9%
Cc1nc2nc(NC(=O)c3ccc(F)cc3)[nH]n2c(=O)c1Cc1ccccc1 | nt | nt | nt | nt | 9.9%
Cc1c(CN2CCCC(C)C2)c(O)n(CCO)c(=O)c1C#N (configuration not stated) | -10.4 | -11.4 | 1.7 | 3.8 | -5.5%
O=C(CN1CCN(C/C=C/c2ccccc2)CC1)Nc1ccccc1C(=O)NC1CC1 | -90.7* | -2.3 | 0.3 | -111.5* | -2.8%
CCOc1ccccc1-c1nnc2n1N=C(c1ccccc1OC)CS2 | nt | nt | -1.2 | nt | nt
Cc1cn(CC(=O)NCCc2c[nH]c3ccccc23)c(=O)[nH]c1=O | -12.4 | 4.0 | nt | -2.6 | -23.5%
COC(=O)c1ccc(C2NC(c3ccc4c(c3)OCO4)=CC(c3ccccc3O)N2)cc1 (configuration not stated) | nt | -20.4 | nt | nt | nt
O=C(Nc1ccccc1C(F)(F)F)N1CCC(n2c(=O)[nH]c3ccccc32)CC1 | 7.8 | -6.4 | 4.4 | 6.6 | -5.1%
COc1ccc(-n2c3c(c(=O)[nH]c2=O)C(NS(=O)(=O)c2ccc(Cl)cc2)(C(F)(F)F)C(=O)N3)cc1 (configuration not stated) | -98.3* | -17.0 | 3.8 | 12.1 | -15.7%
COc1ccccc1CNCC(=O)NCc1ccc(C)cc1 | -2.0 | -4.8 | -0.3 | -70.5* | -12.7%
Nc1nc(N)nc(-c2ccc([N+](=O)[O-])o2)n1 | 6.0 | ? | nt | -24.5 | -25.9%
COc1ccc2c(c1)c1c(c(=O)n(-c3ccc(OC)c(OC)c3)c(=O)n1CC(=O)N1CCCC1)n2C | nt | nt | nt | nt | 0.4%
COc1ccc(NC(=O)CN(C)S(=O)(=O)c2ccc(C)cc2)c([N+](=O)[O-])c1 | -121.7* | -8.1 | 0.9 | -2.0 | -9.2%
CCOC(=O)CNC(=O)c1cnc(Nc2ccccc2OC)c2ccccc12 | -0.7 | 18.7 | -0.9 | -3.1 | -18.4%
CC(C)C[C@H]1CNC(=S)N1CC1CCN(CC2CCCC2)CC1 | 48.3 | -10.6 | nt | 9.3 | ?
CCOC(=O)c1cnc(-c2cccc(OC)c2)[nH]c1=O | -0.2 | -14.5 | -33.0* | 3.8 | -0.4%
CCn1c(N2CCN(C(=O)/C=C/c3ccccc3)CC2)nc2ccccc21 | ? | -6.1 | -0.5 | -90.3* | -12.7%
